Measurements taken from PubChem BioAssay AID1662 (Broad Institute, 2009).
Hit rate of the full screen: of about 300,000 compounds, about 4,000 (1.3%) were called active. This is one part of a sample in which actives are shown more often than they occur. Values without a mark were called inactive.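 Rule for the calls: active = mean replicate score, as percent of positive control median, at least 50; inconclusive = mean below 50 but one replicate at or above 50; inactive = mean and every replicate below 50.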

Test: kanamycin survival loss of SKKanGAS strain – BacTiter-Glo luminescence, streptokinase expression inhibitor project, primary screen (AID 1662);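 note: strain carries kanamycin resistance gene driven by streptokinase promoter and grows in 40 µg/ml kanamycin; loss of luminescence reflects streptokinase promoter inhibition or plain growth inhibition; 0% = median of DMSO wells and 100% = positive control at its reference dose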
Conditions: S. pyogenes SKKanGAS, kanamycin growth, 6 h, at 7.5 µM, hits give high values

Q: For `O=C1c2ccccc2-c2ncnc3c(N4CCOCC4)cc(N4CCOCC4)c1c23`, which inhibition is on record?
A: 13.7%

Q: Which inhibition does the source give for `O=c1c2cc(Br)ccc2nc(-c2cccc(Cl)c2)n1O` here?
A: 78.4% (active)

Q: For `CCCCCCSc1nsc(N)n1`, which inhibition is on record?
A: 5.66%

Q: With `Cc1ccc(-n2[nH]c(C)c(/C=N/N3C(=O)c4cccc5cccc(c45)C3=O)c2=O)cc1` as the compound, how does the inhibition read?
A: 8.48%

Q: Which inhibition does the source give for `COc1ccc(OC)c(S(=O)(=O)Nc2cccc(-c3ccc4nncn4n3)c2)c1` here?
A: -5.29%

Q: With `Cc1noc(NS(=O)(=O)c2ccc(NC(=O)c3oc4ccc(F)cc4c3C)cc2)c1C` as the compound, how does the inhibition read?
A: 25.3%

Q: Which inhibition does the source give for `CC(CNc1ccc([N+](=O)[O-])cc1)NC(=O)c1ccccc1Br` (centres undefined) here?
A: -0.0993%

Q: Which inhibition does the source give for `O=C(CNC(=O)c1ccc(Br)o1)Nc1ccccc1` here?
A: -5.14%

Q: For `COc1cc(/C=C2\CCCc3c2nc2ccccc2c3C(=O)O)cc(Cl)c1O`, which inhibition is on record?
A: 15.8%

Q: With `N#CCSc1nc2ccc(N3CCOCC3)cc2c(=O)n1CCc1ccccc1` as the compound, how does the inhibition read?
A: 71.7% (active)

Q: With `CC(=O)N(CN1C(=O)C2C3C=CC(C3)C2C1=O)c1cccc(Cl)c1` (centres undefined) as the compound, how does the inhibition read?
A: -0.219%

Q: With `O=C(c1ccco1)N1CCN(C(=O)c2cc(-c3ccccc3F)no2)CC1` as the compound, how does the inhibition read?
A: 63.3% (active)

Q: Which inhibition does the source give for `Cc1ccc(S(=O)(=O)N2CCC(C(=O)OCC(=O)N(C)c3ccccc3)CC2)cc1C` here?
A: -2.14%

Q: With `O=C(Nc1ccccc1F)c1ccccc1-c1ccc(C(F)(F)F)cc1` as the compound, how does the inhibition read?
A: -10.9%

Q: For `CC(C)(C)n1nnc(CCc2nnn(C(C)(C)C)n2)n1`, which inhibition is on record?
A: -4.02%

Q: Which inhibition does the source give for `CC(C)CN(Cc1c(O)ccc2c(=O)c(-c3ccccc3)coc12)CC(C)C` here?
A: 0.595%

Q: Which inhibition does the source give for `COc1ccc(Cc2nc(-c3ccccn3)no2)cc1OC` here?
A: 29.5%

Q: With `CC1=C(C(=O)Nc2ccccc2)C(c2cccs2)C(C#N)=C(SCC#N)N1` (centres undefined) as the compound, how does the inhibition read?
A: 15.4%

Q: Which inhibition does the source give for `Cc1cc(C)c(NC(=O)c2oc3ccccc3c2COc2ccccc2)c(C)c1` here?
A: 58.7% (active)

Q: Which inhibition does the source give for `CN(c1ccccc1)S(=O)(=O)c1cc(C(=O)Nc2nc3ccccc3[nH]2)ccc1Cl` here?
A: 58.3% (active)

Q: With `COc1ccc(C(CNC(=O)c2cc3c(s2)CCCC3)N2CCOCC2)cc1` (centres undefined) as the compound, how does the inhibition read?
A: -4.29%

Q: For `CCOC(=O)c1[nH]cnc1C(=O)Nc1ccccc1C`, which inhibition is on record?
A: 10.7%

Q: With `COc1ccc(-c2cn(-c3ccc(OC)cc3)c(=S)[nH]2)cc1` as the compound, how does the inhibition read?
A: -13.9%

Q: Which inhibition does the source give for `Cc1ccc2sc(NNC(=O)c3ccc4c(c3)OCCO4)nc2c1C` here?
A: 52.7% (active)

Q: With `C=Cc1ccc(C(=O)N2CCCC(CCC(=O)N3CCN(c4ccccn4)CC3)C2)cc1` (centres undefined) as the compound, how does the inhibition read?
A: 4.83%

Q: For `CC(=O)Nc1ccc(-c2csc(NC(=O)Nc3ccccc3)n2)cc1`, which inhibition is on record?
A: 0.751%

Q: Which inhibition does the source give for `O=C(c1ccc(Cl)cc1)c1cnc(Nc2ccccc2)s1` here?
A: 3.38%

Q: With `COC(=O)Cc1ccc(Oc2ncc(C(F)(F)F)cc2Cl)cc1` as the compound, how does the inhibition read?
A: -5.08%

Q: Which inhibition does the source give for `COc1ccc(Cl)cc1C(=O)NNC(=S)NC1CCCC1` here?
A: -3.8%

Q: Which inhibition does the source give for `CCN1C(=O)[C@H]2[C@@H](c3ccc(-c4ccc(F)cc4)cc3)N[C@@](Cc3ccccc3)(C(=O)OC)[C@H]2C1=O` here?
A: 9.27%

Q: For `CC(=O)c1ccc(N2CCN(C(=O)CCNC(=O)Cn3ccc4ccccc4c3=O)CC2)cc1`, which inhibition is on record?
A: 0.0785%

Q: With `Cc1ccc(-c2ccc(=O)n(Cc3ccc(F)cc3Cl)n2)cc1` as the compound, how does the inhibition read?
A: 12.7%

Q: With `COc1ccc(C(=O)NCC(=O)N/N=C/c2ccc([N+](=O)[O-])s2)cc1OC` as the compound, how does the inhibition read?
A: -2.08%

Q: With `Cc1cccc(N(CC(=O)N=Nc2c(O)[nH]c3ccccc23)S(C)(=O)=O)c1C` as the compound, how does the inhibition read?
A: 15.7%

Q: With `COc1cc2c3c(c1)/C(=C1/SC(=S)NC1=O)C(=O)N3C(C)(C)C=C2C` as the compound, how does the inhibition read?
A: 61.3% (active)

Q: Which inhibition does the source give for `Cc1ccc2c(c1)c1ncnc(N3CCc4ccccc4C3)c1n2C` here?
A: 47.1%

Q: With `COc1cccc(NC(=O)CSc2nnc(Cc3ccc(OC)c(OC)c3)o2)c1` as the compound, how does the inhibition read?
A: -5.07%

Q: Which inhibition does the source give for `Cc1ccc(-c2csc(N3CCN(c4cc5c(cc4Cl)nc(-c4ccncc4)n5CCOCCO)CC3)n2)cc1` here?
A: 47.5%

Q: Which inhibition does the source give for `COc1ccc(NC(=O)Nc2cccc3cccnc23)cc1` here?
A: -7.39%

Q: Which inhibition does the source give for `CCCc1ccc(OCC(=O)NNC(=S)NC(=O)c2ccco2)cc1` here?
A: 113% (active)

Q: With `O=C1c2ccccc2S(=O)(=O)c2cc(N3CCN(c4ccccn4)CC3)ccc21` as the compound, how does the inhibition read?
A: 14.1%

Q: With `COC(=O)N/N=C/c1cn(CCCOc2ccc(C)cc2)c2ccccc12` as the compound, how does the inhibition read?
A: 8.83%

Q: For `CC1Cn2c(nnc2-c2cccs2)S1` (centres undefined), which inhibition is on record?
A: -5.31%

Q: With `O=C(Nc1ccc(Cl)cn1)Nc1cccs1` as the compound, how does the inhibition read?
A: -3.53%

Q: Which inhibition does the source give for `Cn1ccc(=Nc2ccc(NC(=O)c3ccc(N=c4ccn(C)c5ccc([N+](=O)[O-])cc45)cc3)cc2)cc1` here?
A: 75.8% (active)

Q: With `CCCCCC(=O)NC(=S)NNC(=O)c1ccc([N+](=O)[O-])cc1` as the compound, how does the inhibition read?
A: 21.9%

Q: With `COc1cccc(OC)c1C(=O)NC(=S)Nc1ccc(N2CCOCC2)c(Cl)c1` as the compound, how does the inhibition read?
A: 4.82%

Q: For `CCOc1ccccc1Nc1ccc2nonc2c1[N+](=O)[O-]`, which inhibition is on record?
A: -0.208%

Q: Which inhibition does the source give for `O=C(C1CCCO1)N(c1ccc(F)cc1)C1C=CS(=O)(=O)C1` (centres undefined) here?
A: -0.303%

Q: For `O=C(Nc1ccccc1Cl)/C(Cl)=C(\Cl)S(=O)c1ccccc1` (centres undefined), which inhibition is on record?
A: 75.1% (active)

Q: For `Cc1cccc(C(=O)NCCCN(C)CCCNC(=O)c2cccc(C)c2)c1`, which inhibition is on record?
A: -2.44%

Q: For `CC(C)CCC(C)NC(=O)c1ccc2nccnc2c1` (centres undefined), which inhibition is on record?
A: -6.24%

Q: With `Oc1ccc(/C=N/Nc2ccc(C(F)(F)F)cn2)cc1O` as the compound, how does the inhibition read?
A: -9.78%

Q: For `Cc1cc(C)c2nc(N(CCN(C)C)C(=O)/C=C/c3cccs3)sc2c1`, which inhibition is on record?
A: 3.15%

Q: Which inhibition does the source give for `O=C(Nc1nnc(C2=COCCO2)o1)c1ccc([N+](=O)[O-])s1` here?
A: 63.4% (active)

Q: For `CC1CN(C(=S)Nc2ccccc2F)CC(C)O1` (centres undefined), which inhibition is on record?
A: -2.73%

Q: For `COc1ccc(S(=O)(=O)N2CCOCC2)cc1C(=O)Nc1nc2ccccc2s1`, which inhibition is on record?
A: 1.7%

Q: For `Cc1nn(-c2ccccn2)c2c1C(c1ccncc1)C1=C(CC(C)(C)CC1=O)N2` (centres undefined), which inhibition is on record?
A: -3.06%

Q: With `O=c1c(-c2ccccc2)coc2cc(O)ccc12` as the compound, how does the inhibition read?
A: 0.922%
